Experimental data from ChEMBL document CHEMBL1201862, “PubChem BioAssay data set” (2004).
Screen size: about 310,000 compounds; about 1,900 (0.61%) were called active. Roughly 8% stayed inconclusive and do not appear here. The rule behind the calls is not given here. Many of the other results were omitted from the sample, so actives are more common in it than they were.

Assay: qHTS for Stage-Specific Inhibitors of Vaccinia Orthopoxvirus: mCherry Reporter Primary qHTS.
Assay type: functional
Details: read-out: Potency
For `CN(C)C(=O)CCc1ccc2c3c([nH]c2c1)[C@]1(C)[C@@H](C(=O)N2CCCCC2)C[C@H](CC(=O)NCCN2CCOCC2)C(=O)N1CC3`, the AC50 was 316 µM (active).
For `C[C@H]1O[C@@H](O[C@H]2[C@@H](O)C[C@H](O[C@H]3[C@@H](O)C[C@H](O[C@H]4CC[C@@]5(C)[C@H](CC[C@@H]6[C@@H]5CC[C@]5(C)[C@@H](C7=CC(=O)OC7)[C@@H](O)C[C@]65O)C4)O[C@@H]3C)O[C@@H]2C)C[C@H](O)[C@@H]1O` [GITOXIN], the AC50 was 355 µM (active).
In the case of `Cc1cccc2c1N(CCCCI)C=S2C` (stereo not drawn), the AC50 is reported as 4.47 µM (active).
